A word on the inhibition: it is the relative decrease from the control value, in per cent.

The results in this text go back to PubChem BioAssay AID1063 (University of Pittsburgh Molecular Library Screening Center, 2008).

Screen size: about 200,000 compounds; about 18,000 (9%) were called active. The sample as a whole holds a higher share of actives than the screen did. Unmarked numbers belong to inactive results. Cut-off read from the data, not from the text of the source: active = inhibition above about 50%; inactive = the rest.

The nature of the assay: antileishmanial activity against promastigotes – primary screen (AID 1063).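 Note: promastigotes grown with compound for 44 hours at 28 °C.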 The conditions noted are these: Leishmania major promastigotes, resazurin fluorescence viability; at 10 µM; stronger effect = higher value. In general terms: Alamar Blue is a resazurin reagent that responds to reducing activity.
For `S=C(NCCc1ccccc1)N1CCCCC1`, the inhibition was -2.11%.

For the molecule `CC1CN(c2nc(-c3ccccc3)nnc2-c2ccccc2)CC(C)O1` (stereo not drawn), the inhibition is 5.94%.

Consider `COc1ccc(OCC(=O)N2CCN(C(=O)COc3ccccc3)CC2)cc1`, for which the inhibition was -5.93%.

With `Cc1ccc(CN(C)CC(=O)Nc2cccc([N+](=O)[O-])c2)o1`, the inhibition is 8.58%. Turning to `CCOc1ccc(NC(=O)CC2C(=O)N(c3ccccc3)C(=O)N2CCOC)cc1` (stereo not drawn), the inhibition is -1.57%.

For `CCN(c1ccccc1)S(=O)(=O)c1ccc(C(=O)Nc2nccs2)cc1`, the inhibition is 72.2% (active). Consider `COc1cc2c(cc1O)C(SC)=NC(C)(C)C2`, for which the inhibition is 77.2% (active). On to `CC(C)c1nc(-c2ccccn2)no1`, for which the inhibition is -3.52%. With `O=C(NNC(=S)NC(=O)c1cn(-c2ccccc2)nc1-c1ccccc1)c1ccncc1` the figure was 54.9% (active); with `CN(C)S(=O)(=O)N1CCN(c2ccc([N+](=O)[O-])cc2)CC1`, -7.87%.

Consider `CNS(=O)(=O)c1ccc(N2CCCC2=O)c([N+](=O)[O-])c1`, for which the inhibition was -4.3%. The figure for `c1ccc(CC2CCN(c3nc4ccccc4n4cnnc34)CC2)cc1` is 64.6% (active); for `CN(CCOc1ccccc1)Cc1nc2cc(Cl)ccc2c(=O)[nH]1` it is 7.34%.

As for `CCC(=O)N1CCC(C(N)=O)(N2CCCCC2)CC1`, the inhibition is 0.56%.

As to `Cc1ccc2nc(-c3ccncc3)cc(C(=O)Nc3ccc4c(c3)OCCO4)c2c1`, the inhibition was 5.91%. With `CC(=O)c1ccc(NC(=O)C(C)NCc2ccc(Cl)cc2)cc1` (stereo not drawn) the figure was -2.38%; with `Cc1ccc(C)c(-n2cc(CN3CCN(C(=O)c4ncn[nH]4)CC3)c(-c3ccccc3)n2)c1`, -2.57%; with `O=C(COC(=O)c1c2c(nc3ccccc13)/C(=C\c1cccs1)CCC2)Nc1ccccc1Cl`, 27.8%. As to `C=CCn1c(CNC(=O)c2ccco2)nnc1SCC(=O)c1ccc(OC)cc1`, the inhibition was -7.42%. With `COc1cc(C(=O)N2CCN(C/C=C/c3ccccc3)CC2)cc(OC)c1C` the figure was 54.7% (active); with `CCOc1ccc(-n2c(SCC(=O)NC3CCS(=O)(=O)C3)nnc2-c2cccnc2)cc1` (stereo not drawn), -3.53%.

For `CC1(C)CC(=O)C(CC(=O)N2CCC(Cc3ccccc3)CC2)C(=O)C1`, the inhibition was -0.44%. For the molecule `COCCn1c(SCC(=O)Nc2ccc3c(c2)CCC3)nc2ccccc2c1=O`, the inhibition was 59.6% (active). With `COc1ccccc1Cn1c(C)nnc1-c1cnn(C)c1N` the figure was 0.00407%. The figure for `CCNC(=O)COc1cc(C)c(Br)c(C)c1` is -1.41%.

On to `CCCn1c(NC(=O)C23CC4CC(CC(O)(C4)C2)C3)nc2ccccc21`, for which the inhibition is -1.31%. With `O=C(COC(=O)CNC(=O)c1ccccc1F)NCC(F)(F)F` the figure was -0.59%; with `COC(=O)CSc1nccc(-c2cccs2)n1`, 1.92%. With `Cc1cc(C(=O)COc2ccccc2[N+](=O)[O-])c(C)n1-c1cccc(S(=O)(=O)N2CCOCC2)c1` the figure was 98.9% (active); with `Cn1c(=O)c2c(nc(SCC(=O)Nc3ccccc3N3CCCCC3)n2C)n(C)c1=O`, 31%.

Take `O=C(Nc1ccccc1Cl)c1ccc2nsnc2c1`: the inhibition is -3.57%. With `O=C(CN1C(=O)/C(=C\c2ccc(C(F)(F)F)cc2)Sc2ccccc21)NCc1ccco1` the figure was 95.1% (active); with `CCCS(=O)(=O)N1CCC(CCOc2ccccc2)(C(=O)OCC)CC1`, -1.49%; with `Cc1ccccc1OCC(=O)Nc1ccc(N2CCN(C(=O)C(C)C)CC2)c(Cl)c1`, 40.7%. The figure for `CCn1c(/C=C/c2ccc([N+](=O)[O-])o2)nc2ccccc2c1=O` is 100% (active).

On to `CCCCC(NC(=O)c1cccc(Br)c1)C(=O)O` (stereo not drawn), for which the inhibition is 21.1%. As for `O=C(Nc1ccc2ccccc2c1)Nc1ccc2snnc2c1`, the inhibition is 100% (active). With `Cc1ccc2cc(CN(c3ccc(C)c(C)c3)S(C)(=O)=O)c(=O)[nH]c2c1` the figure was 9.29%. For `CCCCCCCCn1c2c(c(=N)c3c1CCC3)CCCC2`, the inhibition is 101% (active). As to `CCNC(=O)CSc1nc(-c2ccccc2)cs1`, the inhibition is 3.19%. With `Cc1ccc(NCc2n[nH]c(=S)n2-c2ccccc2)cc1Cl`, the inhibition was -7.27%. With `Cc1ccsc1C1C(C#N)=C(N)OC2=C1C(=O)CC(C)C2` (stereo not drawn) the figure was 5.83%; with `CCOc1ccc2nc(Cl)c(C3CC(c4ccccc4)=NN3C(=O)c3cccs3)cc2c1` (stereo not drawn), 66.5% (active). With `COCCNCCOCCOc1cccc(OC)c1` the figure was 1.86%.

Turning to `O=C(NC1CCc2ccccc21)C12CN(Cc3ccccc3)CC1C(c1cccc([N+](=O)[O-])c1)=NO2` (stereo not drawn), the inhibition is 58.3% (active). With `Cc1cc2cc(CN(Cc3cccs3)Cc3nnnn3CC3CCCO3)c(=O)[nH]c2cc1C` (stereo not drawn), the inhibition is 21.2%. Take `Cn1c(-c2ccc(F)cc2)cnc1SCC(=O)NNC(=O)Cc1ccccc1`: the inhibition is 0.35%.

As for `CCCCCc1ccc(-c2ccc(OCC)cc2)nc1`, the inhibition is -7.26%. With `S=C(Nc1cccc(Cl)c1)Nc1ccc2cn[nH]c2c1`, the inhibition is 10.9%.

As to `COc1ccc(/C=N/S(=O)(=O)c2ccccc2)cc1OC`, the inhibition is 0.14%.

Take `Cc1ccc(-c2csc(NNC(=O)c3ccccc3)n2)cc1`: the inhibition is 16.8%. With `N/C(=N\OC(=O)c1ccc([N+](=O)[O-])cc1)c1ccccn1` the figure was 1.71%. `O=C(NC1CCN(Cc2ccccc2)CC1)c1c(F)cccc1F`: the inhibition is 21.7%. As to `CCc1nc(C)cn1S(=O)(=O)c1cc([N+](=O)[O-])ccc1Cl`, the inhibition is 89.9% (active). As for `CC1=NCCN1S(=O)(=O)c1cccc([N+](=O)[O-])c1`, the inhibition was 0.00784%.

For `O=C(CSc1ccc(-c2ccco2)nn1)NCc1ccc2c(c1)OCO2`, the inhibition was 14%.

On to `Cc1ccc2nc(COc3ccc(N(C)S(=O)(=O)c4ccccc4)cc3)cc(=O)n2c1`, for which the inhibition is -0.08%.

Turning to `O=C(NC(=S)Nc1ccc(S(=O)(=O)Nc2ncccn2)cc1)c1cccc(Br)c1`, the inhibition was -8.62%. With `CCCc1cc(=O)[nH]c(SCC(=O)c2cc(C)n(CCC)c2C)n1` the figure was 11.3%; with `COc1ccc(C(=O)Oc2cc(/C=N/NS(=O)(=O)c3ccc(C)cc3)ccc2OC)cc1`, 0.27%; with `Cc1ccc(C2CCN(C(=S)Nc3cccc(Cl)c3)C2)cc1` (stereo not drawn), 0.88%.

On to `CC(=O)C1C(c2ccc(Cl)cc2)c2c(n[nH]c2C)CC1(C)O` (stereo not drawn), for which the inhibition was -0.37%. On to `O=C(COc1ccc(NC(=O)c2ccccc2[N+](=O)[O-])cc1)c1ccc(F)cc1`, for which the inhibition is -3.68%. Turning to `Cc1cc(C)c2c(n1)nn1c(N3CCOCC3)cc(C)nc21`, the inhibition was 4.53%.

With `Cc1nn(Cc2ccccc2)c(C)c1C(=O)NCCN1C(=O)S/C(=C\c2ccc(F)cc2)C1=O`, the inhibition is -6.47%. As to `Fc1ccc(N2CCN(Cc3cnc(Oc4ccc(Br)cc4)s3)CC2)cc1`, the inhibition is -8.09%. With `COc1ccc(C)cc1NC(=O)C(OC(=O)c1cccc(S(=O)(=O)N(C)c2ccccc2)c1)c1ccccc1` (stereo not drawn), the inhibition was 97.6% (active). `Cc1ccc(-c2csc(SCC(=O)Nc3cc(C)on3)n2)cc1`: the inhibition was -6.88%. The figure for `CCn1c(SCC(=O)Nc2nccs2)nnc1-c1ccco1` is 0.22%; for `CCN(C(=O)COC(=O)c1ccc(COc2ccc3c(C)cc(=O)oc3c2)cc1)C1CCS(=O)(=O)C1` (stereo not drawn) it is -10.4%. Regarding `Cc1noc(/C=C/N(C)C)c1S(=O)(=O)N1CCCC(C(=O)NCc2ccco2)C1` (stereo not drawn), the inhibition is -6.58%. Regarding `Cc1ccc(CNC(=O)CCNS(=O)(=O)c2ccc(Br)s2)cc1`, the inhibition is -6.86%.

With `CC(=O)Nc1ccc(S(=O)(=O)N2CCN(C3CCCCCCC3)CC2)cc1`, the inhibition is -3.65%. Turning to `O=C(CCC(=O)NNc1nc2ccccc2c2nc(-c3ccccc3)nn12)NCCCN1CCCC1=O`, the inhibition was 1.2%. As to `Cc1cc(-c2nnc(CCC(=O)NC(c3ccccc3)c3ccccc3)o2)no1`, the inhibition is 5.43%. `Cc1nc2ccccc2c(C)c1C(=O)c1ccc(F)cc1`: the inhibition is -3.66%. Regarding `Cc1nn(CC2CC2)c(=O)n1N(C)c1ncc(C(F)(F)F)cc1Cl`, the inhibition was 74.1% (active). Take `O=C(c1ccc2c(c1)N(Cc1ccc(F)cc1)C(=O)c1ccccc1S2(=O)=O)N1CCN(c2ccccn2)CC1`: the inhibition was 97% (active).

With `C=CS(=O)c1sc(Cl)c(N2CCOCC2)c1[N+](=O)[O-]` (stereo not drawn), the inhibition was 20.9%.

In the case of `O=C(N/N=C/c1ccc2c(c1)OCO2)C(=O)N1CCCC1`, the inhibition is -3.67%. With `CC(=O)NCCC(=O)Nc1nc(C)c(Cc2ccc3c(c2)OCO3)s1`, the inhibition was 55.9% (active). The figure for `O=C(N/N=C/c1ccc(O)cc1)/C(=C/c1ccc([N+](=O)[O-])cc1)NC(=O)c1ccccc1` is -2.54%. The figure for `Cc1cccc(C)c1NC(=O)CSc1ccc([N+](=O)[O-])cn1` is -1.31%.

With `CCN(CC(=O)NC(=O)NCc1ccccc1)Cc1nc2ccccc2c(=O)[nH]1`, the inhibition was -3.9%. Take `CN1C(=O)/C(=C/c2ccco2)SC1=Nc1cccc(C(=O)O)c1`: the inhibition was -6.02%. On to `[O-][n+]1c2c(nn1-c1ccc(Cl)c(Cl)c1)-c1nonc1CC2`, for which the inhibition was 13.6%. With `CCN(CC)CCNC(=O)c1ccc(NS(=O)(=O)c2ccc3c(c2)OCCO3)cc1` the figure was -8.8%. Take `N#C/C(=C1\CCCN1)c1nc(-c2ccccc2)cs1`: the inhibition was 4.05%. As for `COc1ccccc1-c1n[nH]c2c1[C@H](C)CC[C@H]2C(C)C`, the inhibition was 62.9% (active). For the molecule `CCCOc1ccc(N/C=C/C(=O)C(C)(C)C)cc1`, the inhibition is -5.85%. As to `CC(C)NC(=O)c1ccc(Cl)cc1Cl`, the inhibition is -4.71%.

In the case of `COc1ccc(NS(=O)(=O)c2cc(NC(=O)C3CCCCC3)ccc2N2CCOCC2)cc1`, the inhibition is 16.6%.

On to `COc1ccc(OC)c(S(=O)(=O)Nc2cccc(-c3ccc4nncn4n3)c2)c1`, for which the inhibition was -2.67%.

Regarding `CC(C)OC(=O)Cn1nc(C(F)(F)F)c2c1CCCC2`, the inhibition is -5.66%. With `CCC(=O)Nc1ccc(Nc2nc(Cl)nc(Nc3ccc(NC(=O)CC)cc3)n2)cc1` the figure was -6.56%. Regarding `ClC1(Cl)CC1CSc1ncn[nH]1` (stereo not drawn), the inhibition is 3.37%.

With `Cc1cccc(/C=N/NC(=O)CNc2cccc3ccccc23)n1`, the inhibition is 1.6%. With `Oc1ccc(Cl)cc1/C=N/c1nc2ccccc2[nH]1` the figure was 63% (active).
